G9a inh: qHTS Assay for Inhibitors of Histone Lysine Methyltransferase G9a; G9a H3K9 monomethylation, AlphaScreen, 2 h; Potency, µM (doses to about 102 µM), actives largely listed as inhibitors; 350,000 tested, 8.8% active; AID 504332, 2011; also: nearly all actives have a fitted effect of over 75% in size
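Step 1: enzyme (final 20 nM) with compound, 15 min RT. Step 2: substrate peptide 500 nM and SAM 20 uM, 2 h RT. Step 3: anti-H3K9me1 antibody and AlphaScreen beads, 10 min, then plate read.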
HP1b binding inh: HTS for Inhibitors of HP1-beta Chromodomain Interactions with Methylated Histone Tails; AlphaScreen HP1-beta / biotin-H3K9me3 peptide binding; Potency, µM (highest dose often 114 µM), usual class: inhibitors; 390,000 tested, 0.56% active; AID 540317, 2011; also: nearly all actives have a fitted effect of over 70% in size
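Compound inhibition of the preformed complex between 50 nM HP1-beta and 50 nM biotinylated H3K9me3 peptide was read by AlphaScreen. Buffer was PBS pH 7.4 with 0.01% Tween-20. Incubations ran 30 min at room temperature, with 10 ug/mL donor/acceptor beads.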
Six1-Eya2 blk: qHTS Assay for Inhibitors of the Six1/Eya2 Interaction | AlphaScreen GST-Six1/His-Eya2 binding, biochemical; hits give low values | activity change, % (test concentration not listed) | 360,000 tested, 0.56% active | AID 651725, 2012 | Homeobox protein SIX1 (Homo sapiens) + Protein phosphatase EYA2 (Homo sapiens), …; in the data active = activity change below about -65%; inconclusive = mostly about -30% to -63%
Target sequence (O00167 whole entry, looked up): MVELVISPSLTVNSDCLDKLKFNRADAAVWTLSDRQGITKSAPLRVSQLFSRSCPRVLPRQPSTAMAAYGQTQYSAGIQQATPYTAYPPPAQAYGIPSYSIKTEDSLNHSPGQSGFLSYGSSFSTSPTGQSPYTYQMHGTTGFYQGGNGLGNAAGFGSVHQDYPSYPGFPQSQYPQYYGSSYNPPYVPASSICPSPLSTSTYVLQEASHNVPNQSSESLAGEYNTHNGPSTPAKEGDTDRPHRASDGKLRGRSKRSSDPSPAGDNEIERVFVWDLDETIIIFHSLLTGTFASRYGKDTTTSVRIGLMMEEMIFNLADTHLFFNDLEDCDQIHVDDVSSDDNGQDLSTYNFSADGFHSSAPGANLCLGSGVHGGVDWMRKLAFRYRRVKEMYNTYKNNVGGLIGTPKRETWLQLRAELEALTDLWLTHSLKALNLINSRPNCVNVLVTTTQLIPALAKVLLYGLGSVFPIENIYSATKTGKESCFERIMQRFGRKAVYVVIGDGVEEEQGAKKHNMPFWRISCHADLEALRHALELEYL
Target sequence (Q15475 whole entry, looked up): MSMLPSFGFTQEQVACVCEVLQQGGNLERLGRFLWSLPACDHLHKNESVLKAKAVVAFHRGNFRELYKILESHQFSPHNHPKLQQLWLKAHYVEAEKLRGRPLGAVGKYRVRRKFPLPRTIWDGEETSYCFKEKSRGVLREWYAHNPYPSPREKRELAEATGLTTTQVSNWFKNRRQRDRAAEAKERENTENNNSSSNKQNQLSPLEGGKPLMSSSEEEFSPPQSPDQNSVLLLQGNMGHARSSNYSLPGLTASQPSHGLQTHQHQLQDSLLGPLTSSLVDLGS
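Six1/Eya2 binding was read as AlphaScreen signal after compounds were pinned into GST-Six1 plus His-tagged Eya2 (5X stock 250/500 nM) in pH 8.0 Tris/NaCl/TCEP buffer, beads added, then incubated 1 h, 37 C, dark.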
CtBP-E1A inh: qHTS Assay for Inhibitors of the CtBP/E1A Interaction; CtBP / adenovirus E1A interaction (AlphaScreen); AlphaScreen GST-E1A/His-CtBP binding, 1536-well; hits give low values; activity change, % (concentration not given with the values); 340,000 tested, 0.49% active; AID 651724, 2012; in the data active = activity change below about -65%; inconclusive = mostly about -30% to -63%
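Protein mix (5X: 125 nM each GST-E1A, His-CtBP) was incubated with pinned compound 2 h at 37 deg C in dark, in 50 mM Tris pH 8.0 buffer with 300 mM NaCl. Glutathione donor and nickel acceptor beads followed; AlphaScreen signal read after 1 h.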
BAZ2B block: qHTS Assay for Inhibitors of BAZ2B | AlphaScreen BAZ2B-H3K14Ac peptide displacement | AID 504333, 2011 | 360,000 tested, 4.4% active | Potency, µM (series often up to 114 µM), hits mostly inhibitors | Bromodomain adjacent to zinc finger domain protein 2B (Homo sapiens), Q9UIF8; also: nearly all actives have a fitted effect of over 60% in size
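BAZ2B (50 nM) with biotin-H3(5-23)K14Ac peptide (50 nM) in PBS pH 7.4, 0.01% Tween-20, preformed 30 min, then compound 30 min at room temperature; top concentration 110uM. AlphaScreen streptavidin donor/nickel chelate acceptor beads (10 ug/mL final), 20 min dark, signal read.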
JMJD2A Tudor inh: qHTS Assay for Inhibitors of JMJD2A-Tudor Domain; AlphaScreen JMJD2A-Tudor / H3K4me3 peptide binding; Potency, µM (doses to about 114 µM), most hits filed as inhibitors; 390,000 tested, 4.4% active; also: nearly all actives have a fitted effect of over 50% in size
Of the large screens only hits and unclear results are named; the others gave an inactive call. This is a sample that favours compounds with a hit; in the whole collection about 10% have one here. Unless noted, calls follow the shape of the dose curve; as a rule, active = well fitted inhibition curve with a large enough effect; inconclusive = small, poorly fitted or top-dose-only effect; inactive = no such curve, though single readings can be large or run the other way.

CCn1c(CC2C(=O)Nc3ccccc32)nc2ccccc2c1=O (centres undefined)	none (no result: Six1-Eya2 blk, CtBP-E1A inh)
Cc1cc(C)nc(NS(=O)(=O)c2ccc(NC(=O)c3nc(SC(C)C)ncc3Cl)cc2)n1	none (no result: Six1-Eya2 blk, CtBP-E1A inh)
Cc1cc(C)c(NC(=O)Cn2c(=O)n(CCCCC(=O)NCc3ccccc3Cl)c(=O)c3ccccc32)c(C)c1	none (no result: Six1-Eya2 blk, CtBP-E1A inh)
COc1ccc(CNC(=O)CCC2N=C3c4ccccc4N=C(SCC(=O)NCCc4ccc(OC)c(OC)c4)N3C2=O)cc1 (centres undefined)	none (no result: Six1-Eya2 blk, CtBP-E1A inh)
Cc1ccc(NC(=O)Cn2cc(C(F)(F)F)cc(Cl)c2=O)cc1S(=O)(=O)N1CCCCC1	G9a inh 50.1µM
Cc1cc(C(=O)NC(Cc2ccccc2)C(=O)O)c(C)o1 (centres undefined)	G9a inh 70.8µM
Cc1ccc(-c2nc(N)sc2-c2ccc(C)cc2)cc1	G9a inh 50µM, BAZ2B block inconclusive, JMJD2A Tudor inh inconclusive
COc1ccccc1C(=O)COC(=O)Cn1[nH]c(=O)c2ccccc2c1=O	none
c1csc(-c2nc3ccccc3[nH]2)c1	G9a inh inconclusive
CCOC(=O)CN1C(=O)S/C(=C/c2ccc(N3CCCCC3)o2)C1=O	G9a inh 3.2µM, JMJD2A Tudor inh 50µM
COc1cccc(C2C(C(=O)c3cccs3)=C(O)C(=O)N2CCN(C)C)c1OC (centres undefined)	JMJD2A Tudor inh inconclusive
COc1ccccc1Nc1nc(NCCCN(C)C)nc(N)c1[N+](=O)[O-]	G9a inh 50µM, BAZ2B block inconclusive, JMJD2A Tudor inh inconclusive
O=C(CN(C(=O)c1csnn1)c1cccc2ccccc12)NCc1ccccc1	none
c1cn2c(NC3CCCCC3)c(-c3ccc(SC4CCCCC4)cc3)nc2cn1	none
CCOc1ccc(CNC(=O)Nc2ccc3c(c2)N(C)C(=O)c2ccccc2S3)cc1	BAZ2B block inconclusive (no result: Six1-Eya2 blk, CtBP-E1A inh)
Cc1ccnc(NC(c2ccncc2)c2c(C)[nH]c3ccccc23)c1 (centres undefined)	G9a inh 10µM, BAZ2B block inconclusive
O=C1C(=O)N(Cc2ccncc2)C(c2ccccc2F)/C1=C(\O)c1ccc2c(c1)OCCO2 (centres undefined)	G9a inh 40µM
CC1(C(=O)NS(=O)(=O)c2ccccc2OC(F)(F)F)CCN1C(=O)Cc1ccccc1 (centres undefined)	none (no result: G9a inh, HP1b binding inh, BAZ2B block, JMJD2A Tudor inh)
CCOC(=O)C1=C(CC)OC(N)=C(C#N)C1c1cccs1 (centres undefined)	G9a inh 50µM
CCOc1ccc(C(=O)OCC(=O)N2CCCC2)cc1OCC	none
CN(CCCN1CCCCC1)C(=O)CCc1nnc(C2CCCCC2)o1	none
O=C(N[C@@H](Cc1ccccc1)C(=O)O)c1cccnc1	G9a inh 50.1µM
CCc1ccc(NC(=O)Cn2c(=O)n(Cc3ccco3)c(=O)c3oc4ccccc4c32)cc1	none (no result: Six1-Eya2 blk, CtBP-E1A inh)
CCC(=O)Oc1ccc(-c2cnc3ccccc3n2)cc1	none
CC(NO)C(C)(C)NO (centres undefined)	G9a inh inconclusive, HP1b binding inh inconclusive, JMJD2A Tudor inh 40µM
CS(=O)(=O)c1ccc2nc(NC(=O)CCNC(=O)c3ccc([N+](=O)[O-])cc3)sc2c1	G9a inh 40µM
CC1=CC(C#N)(C#N)C(C#N)(C#N)C(c2ccccc2)N1 (centres undefined)	G9a inh inconclusive, BAZ2B block 35µM (no result: HP1b binding inh, Six1-Eya2 blk, CtBP-E1A inh, JMJD2A Tudor inh)
COc1cccc(CNc2ccc(S(N)(=O)=O)cc2)c1OC	none
